# Test results from PubChem BioAssay.
# The source made the active and inactive calls.
# Experiments:
# [1] = biological target: Albumin (Bos taurus) (UniProt P02769); test: compounds binding labelled BSA control protein – biochemical, small-molecule microarray, Alexa647 label, 635/667 nm fluorescence, artefact control for SMM control protein annotation, profiling panel (AID 1118); conditions: BSA-A647 binding, fluorescence 635 nm, higher = more signal;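 note: score merges 667 nm emission intensity and signal-to-noise per printed compound spot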
# [2] = probe aXIP binding to arrayed compounds – biochemical, NeuroSMM set, 635/667 nm fluorescence, primary screen (AID 1119); conditions: small-molecule microarray, higher = more signal, called active from +8 up or from −8 down;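 note: probe is the protein aXip251-270 applied at 1 µg/mL to compound-printed slides; binding of probe to printed compounds measured as 667 nm fluorescence plus signal to noise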
# [3] = probe aNOTCH3 binding on compound microarray – biochemical, small-molecule microarray, 635/667 nm fluorescence, primary screen (AID 1120); conditions: higher = more signal;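 note: probe is a biotin-tagged antibody raised against NOTCH3 rather than NOTCH3 protein; score merges spot fluorescence near 667 nm with spot signal to noise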
# [4] = probe aNOTCH2 binding on compound microarray – biochemical, small-molecule microarray, 635/667 nm fluorescence, primary screen (AID 1121); conditions: higher = more signal;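 note: score merges feature fluorescence read at 667 nm with its signal to noise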
# [5] = biological target: Carbonic anhydrase 2 (Homo sapiens) (UniProt P00918); test: compounds binding carbonic anhydrase 2 – biochemical, small-molecule microarray, Alexa647-labelled CAII, profiling panel (AID 1122); conditions: CAII-A647 binding fluorescence, higher = more signal
# [6] = COS7 lysate on small-molecule microarray, probe aHis, 635 nm (AID 1123); conditions: COS7 cell lysate, fluorescence, higher = more signal;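 note: z-score combines 667nm fluorescence intensity with signal-to-noise per printed compound spot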
# [7] = probe aLAP1 signal on lysate-treated microarray – cell lysate, small-molecule microarray, COS7 lysate, primary screen (AID 1124); conditions: probe aLAP1, fluorescence, higher = more signal;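 note: lysate comes from COS7 cells expressing LAP1 and is applied at 0.3 µg/mL; score merges spot fluorescence near 667 nm with signal-to-noise over triplicate slides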
# [8] = tested on: Sam68 (KHDRBS1); test: compounds binding KHDRBS1 protein – biochemical, small-molecule microarray, 635 nm fluorescence, primary screen (AID 1125); conditions: higher = more signal;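 note: score merges 667 nm channel intensity with signal to noise over triplicate slides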
# [9] = tested on: Chordin-like protein 2 (CHRDL2); test: compounds binding chordin-like 2 – biochemical, small-molecule microarray, 635 nm fluorescence, primary screen (AID 1126); conditions: fluorescence 635 nm, higher = more signal;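 note: printed compound slides probed with Chrdl2 protein at 4 µg/mL for 1 h at 4 C; score merges 667 nm emission intensity with signal to noise over three replicate slides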
# [10] = biological target: Concanavalin-A (Canavalia ensiformis) (UniProt P02866); test: compounds binding concanavalin A lectin – biochemical, small-molecule microarray, Alexa647 label, 635 nm, artefact control for SMM control protein annotation, primary screen (AID 1127); conditions: ConA-A647 binding fluorescence, higher = more signal;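 note: z combines 667 nm emission intensity with signal-to-noise across three replicate slides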
# Chain of Concanavalin-A (Canavalia ensiformis) (P02866 whole entry, looked up): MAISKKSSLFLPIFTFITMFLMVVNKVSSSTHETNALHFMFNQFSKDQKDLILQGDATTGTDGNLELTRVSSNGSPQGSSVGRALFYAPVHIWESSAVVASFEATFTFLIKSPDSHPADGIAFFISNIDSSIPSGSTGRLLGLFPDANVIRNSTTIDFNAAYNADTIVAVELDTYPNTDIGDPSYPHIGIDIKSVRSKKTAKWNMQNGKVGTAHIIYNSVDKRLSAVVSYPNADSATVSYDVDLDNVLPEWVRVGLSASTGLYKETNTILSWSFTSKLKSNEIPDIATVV
# Chain of Albumin (Bos taurus) (P02769 whole entry, looked up): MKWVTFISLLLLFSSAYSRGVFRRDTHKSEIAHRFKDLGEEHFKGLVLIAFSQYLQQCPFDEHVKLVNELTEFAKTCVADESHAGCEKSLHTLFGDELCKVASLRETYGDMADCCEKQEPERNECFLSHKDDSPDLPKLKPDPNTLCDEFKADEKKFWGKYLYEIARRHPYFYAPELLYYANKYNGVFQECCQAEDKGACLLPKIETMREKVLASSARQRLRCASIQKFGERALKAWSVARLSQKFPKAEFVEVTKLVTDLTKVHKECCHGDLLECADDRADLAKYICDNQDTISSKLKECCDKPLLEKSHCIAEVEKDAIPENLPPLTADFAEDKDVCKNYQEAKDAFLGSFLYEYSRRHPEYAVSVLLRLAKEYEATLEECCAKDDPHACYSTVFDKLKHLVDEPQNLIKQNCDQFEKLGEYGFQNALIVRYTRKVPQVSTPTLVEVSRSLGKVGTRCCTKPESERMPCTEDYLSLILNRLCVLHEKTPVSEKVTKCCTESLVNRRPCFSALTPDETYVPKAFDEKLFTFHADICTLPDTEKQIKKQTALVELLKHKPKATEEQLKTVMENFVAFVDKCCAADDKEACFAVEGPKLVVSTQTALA
SMILES,composite z-score [1],composite Z-score [2],composite z-score [3],composite z-score [4],composite z-score [5],composite z-score [6],composite z-score [7],composite z-score [8],composite z-score [9],composite z-score [10]
C=CCNC(=O)[C@H]1[C@@H]2C(=O)O[C@@H](c3ccccc3)[C@@H](c3ccccc3)N2[C@@H](c2ccc(OCCO)cc2)[C@]12C(=O)N(C(=O)OCCOC)c1ccc(C#CC3(O)CCCCCC3)cc12,-1.02,-0.586 (inactive),0.373,0.308,0.615,1.9,1.5,1.3,1.1,1.07
COCCCNC(=O)[C@@]1(Sc2ccc(C)cc2)CC(=O)N(Cc2ccccc2)[C@@H]1c1ccc(CO)cc1,0.146,0.201 (inactive),-0.689,-0.134,0.534,2.54,0.378,0.0145,-0.21,-0.668
CO[C@H]1O[C@H](CO)[C@@H](OC(=O)Nc2ccccc2-c2ccccc2)[C@H](OC(=O)Nc2ccccc2-c2ccccc2)[C@H]1OC(=O)Nc1ccccc1-c1ccccc1,0.784,0.341 (inactive),0.275,-0.0759,0.503,1.96,-0.32,1.3,0.0309,1.15
COc1ccc(C#Cc2ccc3c(c2)[C@]2(C(=O)N3)[C@H](c3ccc(OCCO)cc3)N3[C@H](c4ccccc4)[C@H](c4ccccc4)OC(=O)[C@H]3[C@@H]2C(=O)Nc2nc3ccccc3s2)cc1,0.562,-0.0127 (inactive),0.217,-0.0267,0.645,2.22,0.534,1.29,0.57,1.13
O=C1C2C=CC(C(O)c3ccc(-c4ccccc4)s3)N(Nc3ccccc3F)C2C(=O)N1c1ccccc1 (stereo not given),0.822,0.446 (inactive),0.113,0.149,0.69,2.09,0.335,1.29,-0.0798,1.12
O=C1OCC=C[C@H]2OC34C=CCN(c5ccc(Cl)cc5)C(=O)[C@H]3N(CCCO)C(=O)[C@@H]4[C@@H]12 (stereo not given in full),-1.3,-0.265 (inactive),-0.254,-0.164,0.96,0.446,-0.0727,-0.819,-1.6,-0.927
O=C1c2ccccc2[C@@]2(Cc3ccccc3N(Cc3ccccc3)C2=O)[C@H](c2ccc(CO)cc2)N1Cc1ccccc1C(F)(F)F,0.811,-0.372 (inactive),-0.128,-0.0705,0.781,1.04,-0.381,-1.31,-1.5,-0.486
O=C1O[C@H](c2ccccc2)[C@H](c2ccccc2)N2[C@H]1[C@@H](C(=O)Nc1nc3ccccc3s1)[C@]1(C(=O)Nc3ccc(C#CC4=CCCCC4)cc31)[C@H]2c1ccc(OCCO)cc1,0.897,-0.495 (inactive),0.225,-0.0144,0.761,2.68,0.596,1.3,0.448,1.12
CN1C(=O)C2C=CC(C(O)C3=C[C@H]4C[C@@H](C3)C4(C)C)N(Nc3ccc([N+](=O)[O-])cc3[N+](=O)[O-])C2C1=O (stereo not given in full),0.909,1.09 (inactive),0.289,0.186,0.722,2.38,0.805,1.12,0.51,1.16
[N-]=[N+]=NCc1ccccc1[C@@H]1OC(c2ccc(OCCCO)cc2)=N[C@]1(Cc1ccccc1N=[N+]=[N-])C(N)=O,0.825,0.0773 (inactive),0.473,0.299,0.715,2.8,0.202,1.3,-0.124,1.12
[N-]=[N+]=Nc1ccccc1[C@H]1OC(c2ccc(OCCCO)cc2)=N[C@@]1(CCS(=O)(=O)c1ccccc1)C(=O)N1CCOCC1,1.08,1.23 (inactive),0.586,0.358,0.522,2.65,0.603,1.3,-0.409,1.22
O=C1NC(=O)C2C1C=CC(C(O)c1cccs1)N2Nc1ccccn1 (stereo not given),0.426,0.32 (inactive),0.118,-0.0826,0.803,1.21,0.0919,0.248,0.129,0.766
[N-]=[N+]=NCc1ccccc1C[C@]1(C(N)=O)N=C(c2ccc(OCCCO)cc2)O[C@H]1c1ccccc1N=[N+]=[N-],0.421,-0.338 (inactive),0.327,0.0185,0.513,1.46,0.312,1.23,-0.652,1.09
CN1C(=O)C2C=CC(C(O)c3ccccc3)N(NC(=O)OC(C)(C)C)C2C1=O (stereo not given),0.959,0.0333 (inactive),0.245,-0.0722,0.722,2.05,0.23,1.01,-0.33,0.442
COc1ccc([Si](C)(C)[C@H]2[C@H](CCO)O[C@@]3(C(=O)N(Cc4ccccc4)c4ccc(N5C(=O)COc6ccccc65)cc43)[C@@H]2C)cc1,0.449,0.412 (inactive),-0.0431,-0.0552,0.443,0.69,0.11,-0.101,-0.516,0.211
COc1ccc([Si](C)(C)[C@H]2[C@H](CC(=O)N3CCC[C@H]3CO)O[C@@]3(C(=O)N(Cc4cccc(N5CCC5=O)c4)c4ccccc43)[C@@H]2C)cc1,-0.654,-0.804 (inactive),0.229,-0.0392,0.395,0.789,-0.0115,1.31,0.95,0.759
